Test systems include HCT-15 colon; HT29 colon; SNB-75 CNS; SNB-19 CNS; U251 CNS; PC-3 prostate; SK-MEL-5 melanoma; UACC-62 melanoma; LOX IMVI melanoma; SK-MEL-28 melanoma.
Holding throughout (assay): NCI-60 one-dose screen, 48 h (100 = growth as untreated, 0 = no growth, -100 = all killed)
What all share (details): 10 µM

Molecules are shown by their SMILES. About 83,000 compounds went through this panel and 20% of them were active in at least one assay; those are over-represented in the sample as a whole.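 Results are percent growth after 48 hours of single-concentration exposure. 100 means growth as in untreated cells, lower positive values show inhibition; negative values down to -100 show cell death.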 A number with no mark means an inactive call. Calls of active or inactive are those of the source. The calls were made as follows: active = growth percent below 10; inactive = the rest.

`COc1cc(/C=C2\CCCC3C2=Nc2ccccc2NC3c2cc(OC)c(OC)c(OC)c2)cc(OC)c1OC` (stereo not given): the growth with HCT-15 colon is 6.11% (active); with HT29 colon, -3.94% (active); with SNB-75 CNS, 54.5%; in the assay with SNB-19 CNS, 64.4%; with U251 CNS, -11.4% (active); in the assay on PC-3 prostate it was 38.2%. The growth in the assay with SK-MEL-5 melanoma is -52% (active); in the assay with UACC-62 melanoma, -32.6% (active); in the assay with LOX IMVI melanoma, -62% (active); with SK-MEL-28 melanoma it was 29.4%.

For the molecule `CCOC(=O)c1cc(C(=O)c2ccc(F)cc2F)n2ccccc12`, the growth in the assay with HCT-15 colon is 79.9%; in the assay with HT29 colon, 77.4%; in the assay with SNB-75 CNS it was 83.6%; in the assay on SNB-19 CNS, 84.3%; in the assay on U251 CNS it was 79.4%; in the assay on PC-3 prostate, 75.6%. For the same molecule, the growth in the assay with SK-MEL-5 melanoma was 92.6%; in the assay on UACC-62 melanoma it was 86.4%; with LOX IMVI melanoma, 90.4%; in the assay with SK-MEL-28 melanoma it was 115%.

Take `C/C=C/CSC(C)(C)C(=O)NC`: the growth is 100% in the assay with HCT-15 colon; 98.1% in the assay with HT29 colon; 92% in the assay with SNB-75 CNS; 101% in the assay on SNB-19 CNS; 104% in the assay with U251 CNS; 92.8% in the assay on PC-3 prostate. Moreover, the growth in the assay on SK-MEL-5 melanoma was 101%; in the assay with UACC-62 melanoma, 105%; with LOX IMVI melanoma it was 97%; with SK-MEL-28 melanoma it was 112%.

With `O=C(CCc1nnc2sc(-c3cc(O)c(O)c(O)c3)nn12)c1nc2ccccc2[nH]1`, the growth with HCT-15 colon is 88.8%; with HT29 colon, 93.5%; with SNB-75 CNS, 93.6%; in the assay on SNB-19 CNS, 113%; in the assay with U251 CNS it was 94.4%; with PC-3 prostate it was 86.3%. Further, the growth with SK-MEL-5 melanoma was 84.1%; in the assay on UACC-62 melanoma it was 104%; with LOX IMVI melanoma, 98.3%; in the assay on SK-MEL-28 melanoma, 110%.

With `C=CCNCCN1C(=O)c2ccc3c4c(ccc(c24)C1=O)C(=O)N(CCNCC=C)C3=O`, the growth is -67.4% (active) in the assay on HCT-15 colon; -44.9% (active) in the assay on HT29 colon; -37.9% (active) with SNB-75 CNS; -88.1% (active) in the assay with SNB-19 CNS; -89.4% (active) with U251 CNS; -7.8% (active) in the assay on PC-3 prostate. Besides, the growth in the assay with SK-MEL-5 melanoma was -95.4% (active); in the assay with UACC-62 melanoma it was -74.9% (active); in the assay with LOX IMVI melanoma, -78.8% (active); in the assay with SK-MEL-28 melanoma it was -57% (active).

As to `CN(C)CCCOc1ccccc1NC1=C(Cl)C(=O)C(Nc2ccccc2OCCCN(C)C)=C(Cl)C1=O`, the growth in the assay with HCT-15 colon is -49% (active); in the assay with HT29 colon, -51% (active); with SNB-75 CNS it was 35%; with SNB-19 CNS it was -87.1% (active); in the assay on U251 CNS, -86.1% (active); in the assay on PC-3 prostate, -20.8% (active). For the same molecule, the growth in the assay on SK-MEL-5 melanoma is -96.3% (active); with UACC-62 melanoma, -77.8% (active); in the assay on LOX IMVI melanoma, -74.9% (active); in the assay on SK-MEL-28 melanoma, 14.1%.

Take `COc1cc(C)ccc1Oc1nc(Nc2ccc(N3CCOCC3)cc2)ncc1NC(=O)Nc1cc(C(F)(F)F)cc(C(F)(F)F)c1`: the growth is 66.6% in the assay with HCT-15 colon; 63.8% with HT29 colon; 65.9% in the assay with SNB-75 CNS; 61.4% in the assay with SNB-19 CNS; 53.1% in the assay with U251 CNS; 38.1% in the assay with PC-3 prostate. Further, the growth in the assay with SK-MEL-5 melanoma is 82.6%; with UACC-62 melanoma it was 82.6%; with LOX IMVI melanoma it was 47.1%; in the assay with SK-MEL-28 melanoma, 94%.

Regarding `CS(=O)(=O)c1nccc(-c2c(-c3cccc(O)c3)nc3sccn23)n1`, the growth in the assay on HCT-15 colon was 101%; in the assay with HT29 colon, 91.7%; in the assay on SNB-75 CNS, 70.4%; in the assay on SNB-19 CNS, 103%; in the assay with U251 CNS, 91.9%; with PC-3 prostate, 96.8%. The growth is 86% in the assay on SK-MEL-5 melanoma, 85.9% with UACC-62 melanoma, 91.5% in the assay on LOX IMVI melanoma and 94% with SK-MEL-28 melanoma.

`COc1cc(Cc2cc(-c3ccccc3)n[nH]c2=O)cc(OC)c1OC`: the growth is 34.5% in the assay on HCT-15 colon; 18.3% in the assay with HT29 colon; 55.5% with SNB-75 CNS; 62.9% in the assay with SNB-19 CNS; 48.7% with U251 CNS; 61.9% in the assay with PC-3 prostate. The growth was 50.4% in the assay on SK-MEL-5 melanoma, 43.3% in the assay with UACC-62 melanoma, 45.5% in the assay with LOX IMVI melanoma and 70% in the assay with SK-MEL-28 melanoma.

`CC(=O)OC1C=CC(OC(C)=O)O1` (stereo not given): the growth with HCT-15 colon is 95.4%; in the assay with HT29 colon it was 91.5%; with SNB-75 CNS, 95.3%; in the assay with SNB-19 CNS it was 104%; in the assay with U251 CNS, 88.6%; in the assay with PC-3 prostate it was 92.7%. For the same molecule, the growth with SK-MEL-5 melanoma was 104%; in the assay on UACC-62 melanoma, 84.4%; in the assay on LOX IMVI melanoma, 80.4%; with SK-MEL-28 melanoma, 110%.

Turning to `O=C(Nc1ccc(F)cc1)c1cc2ccccc2cc1O`, the growth is 76% with HCT-15 colon; 95.8% in the assay with HT29 colon; 91.8% with SNB-75 CNS; 83.3% with SNB-19 CNS; 79.6% in the assay on U251 CNS; 42.9% in the assay with PC-3 prostate. In addition, the growth is 65.7% in the assay with SK-MEL-5 melanoma, 57.6% in the assay with UACC-62 melanoma, 76% with LOX IMVI melanoma and 88.7% in the assay on SK-MEL-28 melanoma.

Turning to `CC(C)c1ccc(C(C)C(=O)N(CC2=C(C(C)c3ccccn3)c3ccccc3C2)C(C)C)cc1` (stereo not given), the growth is 30.3% in the assay with HCT-15 colon; 22.3% with HT29 colon; 49.3% with SNB-75 CNS; 58.2% in the assay on SNB-19 CNS; 36% in the assay on U251 CNS; 17.9% with PC-3 prostate. Further, the growth in the assay with SK-MEL-5 melanoma was 30.2%; with UACC-62 melanoma it was 53.4%; in the assay on LOX IMVI melanoma, 31.1%; in the assay on SK-MEL-28 melanoma, 79.7%.

On to `Cc1cc(Cl)ccc1Nc1nc(C(F)(F)F)ccc1C(=O)N/N=C/c1cccc(O)c1`, for which the growth is 23% with HCT-15 colon; 23.7% in the assay on HT29 colon; 28.9% in the assay on SNB-75 CNS; 63.5% with SNB-19 CNS; 30.5% in the assay with U251 CNS; 29.7% with PC-3 prostate. Further, the growth is -52.1% (active) in the assay on SK-MEL-5 melanoma, 38.7% with UACC-62 melanoma, 35.9% with LOX IMVI melanoma and 52.4% with SK-MEL-28 melanoma.

The values above are taken from PubChem BioAssay (NCI).
